Compound activity (PubChem)
Only some compounds are listed: those with a hit (about 2.3% of all), similar ones and a draw of the others.
Pol kappa inh: qHTS for Inhibitors of Polymerase Kappa; DNA polymerase kappa (Homo sapiens), Q9UBT6; actives 0.53% (n = 400,000); AID 588579, 2011; Potency, µM (doses to about 107 µM), for the others: at the top dose activity, negative = inhibition, hits mostly inhibitors; purified Pol kappa, fluorescent DNA synthesis assay, 10 min; also: % is scaled to controls: 0 for no effect and ±100 for the full control effect
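Enzyme at 10 nM met test compounds for 15 min at room temperature. Substrate addition (50 nM final) began the reaction, which was monitored by fluorescence at 0 and 10 min.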
WRN helicase inh-1: qHTS for Inhibitors of WRN Helicase; Potency, µM (top dose mostly 114 µM), without a hit: at the highest dose activity change, negative = inhibition, usual class: inhibitors; Bifunctional 3'-5' exonuclease/ATP-dependent helicase WRN (Homo sapiens), Q14191; AID 651768, 2012; actives 0.46% (n = 360,000); WRN helicase unwinding, fluorescent forked duplex, kinetic; also: % is scaled to controls: 0 for no effect and ±100 for the full control effect; nearly all actives have a fitted effect of over 55% in size
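Primary qHTS, 1536-well format. 20 nM WRN + compound, 15 min RT; start with 100 nM forked fluorophore/quencher duplex, 2 mM ATP (final); kinetic read ex 525/em 598 nm.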
Pol beta inh: qHTS Assay for Inhibitors of DNA Polymerase Beta; P06746; Pol beta primer extension/strand displacement, fluorescence kinetic; Potency, µM (doses to about 114 µM), for inactives: at the highest dose activity change, negative = inhibition, actives largely listed as inhibitors; actives 1.3% (n = 340,000); also: % is scaled to controls: 0 for no effect and ±100 for the full control effect
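Human Pol beta at 10 nM; strand-displacement substrate 50 nM final. Compound exposure 15 min at room temperature before start, reaction 10 min at room temperature.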
Pol eta inh-1: qHTS for Inhibitors of Polymerase Eta | DNA polymerase eta (Homo sapiens), Q9Y253 | recombinant Pol eta, fluorescent DNA replication assay | Potency, µM (highest dose often 114 µM), without a hit: at the top dose activity change, negative = inhibition, hits mostly inhibitors | actives 1.2% (n = 390,000); also: % is scaled to controls: 0 for no effect and ±100 for the full control effect
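Pol eta at 10 nM preincubated with compounds 15 min at room temperature; reaction started with fluorescent substrate (50 nM final) and read kinetically at 0 and 10 min.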
POLI inh: qHTS for Inhibitors of Polymerase Iota; Potency, µM (series often up to 115 µM), for inactives: at the highest dose activity, negative = inhibition, hits mostly inhibitors; Pol iota fluorescent replication assay, 10 min; actives 1% (n = 390,000); DNA polymerase iota (Homo sapiens), Q9UNA4; AID 588590, 2011
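Fluorescent replication assay read twice, at 0 min and 10 min after adding 50 nM (final) substrate. Enzyme (10 nM) and compounds were first incubated 15 min at room temperature; enzyme-free buffer wells were negative controls.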
PGK validate: qHTS for inhibitors of Phosphogylcerate Kinase: Hit Validation Screen. actives 79% (n = 500). shares compounds with Pol kappa inh. Potency, µM (highest dose often 57.5 µM), for inactives: at the top dose activity change, negative = inhibition, most hits filed as inhibitors. TbPGK coupled GAPDH assay, Kinase-Glo luminescence; also: % is scaled to controls: 0 for no effect and ±100 for the full control effect; nearly all actives have a fitted effect of over 65% in size
Pol iota confirm: qHTS for Inhibitors of Polymerase Iota: Confirmatory Assay for Cherry-picked Compounds; shares compounds with Pol kappa inh; Pol iota primer extension, TAMRA/BHQ fluorescence; Potency, µM, most hits filed as inhibitors; actives 77% (n = 1,500)
Pol eta inh-2: qHTS for Inhibitors of Polymerase Eta: Confirmatory Assay for Cherry-picked Compounds; shares compounds with Pol eta inh-1; actives 64% (n = 2,600); Potency, µM, hits mostly inhibitors; Pol eta primer extension, TAMRA/BHQ fluorescence, 10 min
WRN helicase inh-2: qHTS for Inhibitors of WRN Helicase: Confirmatory Assay for Cherry-picked Compounds | shares compounds with WRN helicase inh-1 | WRN helicase DNA unwinding, fluorescence kinetic | Potency, µM (top dose mostly 57.1 µM), inactives show top-dose activity, negative = inhibition, actives largely listed as inhibitors | actives 63% (n = 610) | AID 720497, 2013; also: nearly all actives have a fitted effect of over 65% in size
TO displacement: qHTS for Inhibitors of WRN Helicase: Thiazole Orange DNA Binding Counterscreen. shares compounds with WRN helicase inh-1. thiazole orange DNA binding displacement, fluorescence. Potency, µM (titrated, usually from 57.1 µM), without a hit: at the highest dose activity change, negative = inhibition, actives largely listed as inhibitors. actives 10% (n = 610). AID 720499, 2013;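 also: drop in dye fluorescence marks compound binding to DNA; % is scaled to controls: 0 for no effect and ±100 for the full control effect; nearly all actives have a fitted effect of over 60% in size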
BLM helicase inh: qHTS for Inhibitors of WRN Helicase: BLM Helicase Counterscreen for WRN Inhibitors; shares compounds with WRN helicase inh-1; Potency, µM (doses to about 57.1 µM), for the others: at the top dose activity change, negative = inhibition, actives largely listed as inhibitors; actives 60% (n = 610); Recombinant BLM helicase DNA unwinding, red fluorescence; also: nearly all actives have a fitted effect of over 60% in size
* = called active by the depositor; ? = inconclusive; / = no result shown; [ ] = another dose, or the depositor's remark. Calls follow the shape of the dose curve; as a rule, active = well fitted curve in the direction sought with a large enough effect; inconclusive = small, poorly fitted or top-dose-only effect, or another doubt; inactive = no such curve, though single readings can be large; an effect the other way counts as inactive or inconclusive. Potency is read from the fitted curve at half-maximal effect.

SMILES | Pol kappa inh | WRN helicase inh-1 | Pol beta inh | Pol eta inh-1 | POLI inh | Pol iota confirm | Pol eta inh-2 | WRN helicase inh-2 | TO displacement | BLM helicase inh | others
COc1ccc(S(=O)(=O)Nc2cc(Sc3ncn[nH]3)c(O)c3ccccc23)cc1 | ? | 9.47µM* | 22.4µM* | / | 5.01µM* | 42.3* | ? | 24.1µM* | -14.4% | ?
O=C(O)c1cccc2cccc(-c3c4ccc(=O)c(O)c-4oc4c(O)c(O)ccc34)c12 | 1.12µM* | 3.55µM* | / | -98.1% | 0.708µM* | 0.67* | 0.953* | 1.52µM* | 4.29µM* | 0.383µM* | PGK validate=0.326µM*
CCN(CC)c1ccc2nc3c4ccccc4c(=O)cc-3oc2c1 | -16.5%[60.1 µM] | ? | ? | -23.9% | 60.4% | / | / | / | / | /
COc1ccc(OC)c(NC(=O)c2oc3c(c2C)-c2nn(Cc4ccc(Cl)cc4)cc2CC3)c1 | 3.3% | / | 2.8% | -11.7% | 31.8% | / | / | / | / | /
COc1ccc(OC)c(/C=N/c2oc(-c3ccco3)c(-c3ccco3)c2C#N)c1 | 79.4µM* | ? | 44.7µM* | 79.4µM* | ? | 37.7* | 47.8* | 21.5µM* | ? | 6.81µM*
O=C(O)c1cccc(-c2ccc(/C=c3/sc4nc5ccccc5n4c3=O)o2)c1 | 22.4µM* | 39.8µM* | 3.98µM* | 3.16µM* | ? | 3.77* | 5.36* | 4.82µM* | ? | 1.92µM*
COc1cc2c(cc1OC)CN(Cc1cc(=O)n3cc(C)ccc3n1)CC2 | -8.1% | -0.6% | 16.2% | 7.6% | 30.7% | / | / | / | / | /
C/C(N)=C(/C#N)C(=O)CSc1nnc(Nc2cccc(C)c2)s1 | ? | ? | 39.8µM* | 20µM* | ? | 75.2* | ? | -26.4% | -5.7% | ?
CCc1ccc(NC(=O)CN(c2ccc(Cl)cc2)S(=O)(=O)c2ccsc2C(=O)OC)cc1 | 0.0% | / | -1.7% | -25.6% | -5.5% | / | / | / | / | /
COc1ccc(S(=O)(=O)Nc2ccc(O)c(Sc3ncn[nH]3)c2)cc1 | -3.5% | -7.6% | -2.1% | -3.9% | ? | / | / | / | / | /
O=C(CCc1ccc(O)c(O)c1)N/N=C/c1cc2c(cc1[N+](=O)[O-])OCO2 | 25.1µM* | ? | 25.1µM* | 17.8µM* | 31.6µM* | ? | 30.1* | 21.5µM* | 30.4µM* | 8.57µM*
